Compound activity: PubChem BioAssay, National Center for Advancing Translational Sciences (NCATS)
HT1080 IDH1KD tx: kills HT-1080 cells with IDH1 knockdown; AID 686971; Potency, µM (doses to about 46.1 µM), actives largely listed as cytotoxic; HT-1080 IDH1 knockdown viability, ATP luminescence, 48 h; 360,000 compounds, 2% hits
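Cytotoxicity counter-line: IDH1KD HT-1080, 48 h, CellTiter-Glo. Curves classed by r2, magnitude and activity.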
IL-1B inflam inh: inhibitors of inflammasome signaling (IL-1 beta secretion). THP-1 LPS/ATP IL-1B secretion, AlphaLISA, 16 h; stronger effect = lower value. activity change, % at 57.5 µM. 360,000 compounds, 4.7% hits. AID 743279; in the data active means activity change below about -50%; inconclusive means mostly about -30% to -49%
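THP-1 cells pretreated 1 hr with compounds (up to 57.5 uM final), then stimulated with LPS (250 ng/mL final) plus ATP (1.25 mM final); secreted IL-1B measured by AlphaLISA after 16 hr, decreased signal indicating inhibition.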
ALOX12 inh: inhibitors of human 12S-lipoxygenase ALOX12 | Potency, µM (titrated, usually from 108 µM), actives largely listed as inhibitors | 580,000 compounds, 1.1% hits | purified 12hLO, xylenol orange hydroperoxide absorbance
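Purified human 12hLO at 150 nM in 25 mM Hepes, 0.01% Triton X-100, pH 7.0, preincubated 15 min at room temperature with compound. Reaction started with 40 uM arachidonic acid, 30 min at room temperature. Hydroperoxide measured by Fe-xylenol orange, 573/405 nm absorbance ratio.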
DT40 TDP1 no CPT: qHTS for Inhibitors of human tyrosyl-DNA phosphodiesterase 1 (TDP1): qHTS in cells in absence of CPT. AID 686978, 2013. 420,000 compounds, 15% hits. Potency, µM (doses to about 46.2 µM), usual class: inhibitors. DT40 Tdp1-/- hTDP1 cells, no CPT, ATP luminescence, 48 h; further: nearly all actives have a fitted effect of over 55% in size
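Chicken DT40 Tdp1-/- cells complemented with human TDP1, screened without camptothecin (DMSO vehicle only), 400 cells/well. Compounds pin-transferred, cells incubated at 37 °C for at least 48 hr. Growth read as ATP-dependent luminescence (CellTiter-Glo, 30 min at RT).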
HT1080-NT tox: kills 2HG-producing HT-1080-NT fibrosarcoma cells | Potency, µM (top dose mostly 46.1 µM), actives largely listed as cytotoxic | 360,000 compounds, 1.6% hits | HT-1080-NT fibrosarcoma viability, CellTiter-Glo ATP luminescence, 48 h;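 further: NT is the 2HG producing partner of a matched IDH1 knockdown line; nearly all actives have a fitted effect of over 55% in size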
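HT-1080-NT; 750 cells/well; 5% FBS RPMI; 48 h compound, 37 degrees C; CellTiter-Glo luminescence; curve fitting and curve-class assignment.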
DT40 TDP1 CPT: growth inhibition of DT40 Tdp1-/-;hTDP1 cells with camptothecin (screen for TDP1 inhibitors). chicken DT40 Tdp1-/-;hTDP1 cells + 20 nM CPT, ATP luminescence, 48 h. Potency, µM (doses to about 46.2 µM), hits mostly inhibitors. 420,000 compounds, 12% hits; further: nearly all actives have a fitted effect of over 55% in size
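Chicken DT40 Tdp1-/- cells stably complemented with human TDP1 were seeded at 400 cells/well in medium containing 20 nM camptothecin, exposed to pin-transferred compounds, and grown at 37 °C for at least 48 hr. Viability was read as ATP luminescence.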
Numbers stand for hits; n = inactive; u = inconclusive; x = no result shown; [ ] = dose if it differs, or a comment. The entries come from a sample that favours hits as a whole. Unless noted, the call rests on the fitted dose curve; in most records, active means well fitted curve in the direction sought with a large enough effect; inconclusive means small, poorly fitted or top-dose-only effect, or another doubt; inactive means no such curve, though single readings can be large; an effect the other way counts as inactive or inconclusive.

SMILES	HT1080 IDH1KD tx	IL-1B inflam inh	ALOX12 inh	DT40 TDP1 no CPT	HT1080-NT tox	DT40 TDP1 CPT
COc1cccc2sc(N(CCN(C)C)C(=O)c3ccc(S(=O)(=O)N4CCCC4)cc3)nc12	n	n	u	u	n	n
Cc1cc(C)c(NC(=O)c2cnc3ccccc3n2)c(C)c1	x	x	n	x	x	x
CC1(C)CC2CC(C)(CN2S(=O)(=O)c2ccc(C(=O)Nc3ccc(S(=O)(=O)N4CCOCC4)cc3)cc2)C1 (stereo unspecified)	u	n	n	5.17µM	u	3.66µM
NC(=O)CSc1cc(C(=O)NC2CC2)c2ccccc2n1	x	x	n	x	x	x
CCC(C(=O)Nc1c(C)cccc1C)n1c(-c2ccc(-c3ccccc3)cc2)nc2ccccc21 (stereo unspecified)	n	n	n	15µM	n	15µM
CN(C)C(=O)c1cccc(-c2cnc3c(NC=O)cc(-c4ccccc4N(C)C)cn23)c1	u	n	u	16µM	n	23µM
O=C1c2ccccc2[C@@H]2C[C@@H](O)[C@H](Nc3cccc(C(F)(F)F)c3)CCN12	n	u	n	u	n	23µM
Cn1c(=O)c2c(ncn2CC(=O)Nc2ccc3c(c2)CCC3)n(C)c1=O	x	x	n	x	x	x
O=C([C@@H]1C[C@H](Oc2cccnc2)CN1S(=O)(=O)Cc1ccccc1F)N1CCCC1	x	x	n	x	x	x
CC(C)N[C@H]1C[C@@H](Cc2cc(CN3CCOCC3)on2)C1(C)C	x	x	n	x	x	x
CN(CCOc1ccc(F)cc1)Cc1ccccc1	n	n	u	n	n	n
O=C(CN1CCN(C(=O)c2ccc(OCC(F)(F)F)nc2)CC1)Nc1ccccc1Cl	x	x	n	x	x	x
Cc1cccc(CNc2cc(-c3ccc(N(C)C)cc3)ncn2)c1	x	x	n	u	x	n
COc1ccc(CN(C)CC(=O)Nc2ccccc2C(F)(F)F)cc1	n	n	n	u	n	u
COC(=O)COc1nc(-c2ccco2)c2c(c1C#N)CCC2	x	x	n	x	x	x
COC(=O)CC1Oc2ccc(F)cc2-n2cc(-c3ccc(Cl)cc3)nc21 (stereo unspecified)	x	x	n	4.1µM	x	9.2µM
CSCCC(NS(=O)(=O)c1cccs1)C(=O)Nc1ccc(C)c(Cl)c1 (stereo unspecified)	x	x	50.1µM	n	x	n
C=C(C)Cn1c(SCC(=O)Nc2cccc(Cl)c2)nc2sc3c(c2c1=O)CCCC3	x	x	n	15µM	x	u
COc1ccccc1C1CN(Cc2cccc(O)c2)Cc2ccccc2O1 (stereo unspecified)	x	x	u	16µM	x	n[9.04 µM]
Cc1cccc(Nc2n[nH]c(=S)s2)c1C	n	n	6.31µM	n	n	n
Cc1csc2ncnc(NNC(=O)c3ccc(Cl)cc3)c12	u	n	n	10.3µM	n	u
COc1ccccc1-c1ccnc(-c2nnc(C)n2Cc2ccccc2)c1	x	x	n	x	x	x
O=C(N/N=C/c1cccc([N+](=O)[O-])c1)c1cc2c(ccc3ccccc32)o1	n	n	n	u	n	n
COc1ccccc1/C=C/C(=O)NC(=S)Nc1ccccn1	n	n	n	n	n	n
Cc1ccc(NC(=O)c2nn(Cc3ccccc3)c(=O)c3ccccc23)cc1Cl	x	x	n	x	x	x
SMILES	HT1080 IDH1KD tx	IL-1B inflam inh	ALOX12 inh	DT40 TDP1 no CPT	HT1080-NT tox	DT40 TDP1 CPT
O=[N+]([O-])c1ccc(/C=C2\CCC(C3=CCCC3)=C2N2CCOCC2)cc1	n	u	u	16µM	n	u
C/C(=N\N(c1ccccc1)c1ccccc1)c1ccc(O)cc1	u	-63.2	u	n	u	n
Cc1ccc(S(=O)(=O)NCc2ccc3c(c2)OCO3)cc1C	n	n	n	u	n	n
CONC(=O)CCN1C(=O)CSc2ccccc21	x	x	n	x	x	x
O=C(Cc1cccs1)NNC(=S)NC(=O)c1ccco1	u	n	n	29µM	n	u
CCc1cccc(NC(=O)c2oc3ccc4c(c3c2C)C(=O)CC(C)(C)O4)c1	x	x	n	21µM	x	u
